Results published in PubChem BioAssay (NCI).
This is part of a sample that, as a whole, favours compounds with a hit. Of some 83,000 tested, about 20% had one in any assay.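 Note: values are percent growth. 100 is the growth of untreated cells, values between 100 and 0 indicate rising inhibition; between -100 and 0 indicates cell death.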 Unmarked numbers belong to inactive results. Active and inactive are the calls of the source. How the source made its calls: active means growth percent below 10; inactive means the rest.

What was measured:
Assay in all cases: NCI-60 one-dose screen, 48 h (100 = growth as untreated, 0 = no growth, -100 = all killed)
Conditions in all cases: 10 µM unless noted
SR leukemia = tested on: SR leukemia
RPMI-8226 leukemia = tested on: RPMI-8226 leukemia
OVCAR-8 ovarian = tested on: OVCAR-8 ovarian
OVCAR-5 ovarian = tested on: OVCAR-5 ovarian
OVCAR-4 ovarian = tested on: OVCAR-4 ovarian
SK-OV-3 ovarian = tested on: SK-OV-3 ovarian
IGROV1 ovarian = tested on: IGROV1 ovarian
OVCAR-3 ovarian = tested on: OVCAR-3 ovarian
HS 578T breast = tested on: HS 578T breast
NCI/ADR-RES ovarian = tested on: NCI/ADR-RES ovarian

Row | Compound | growth (SR leukemia) | growth (RPMI-8226 leukemia) | growth (OVCAR-8 ovarian) | growth (OVCAR-5 ovarian) | growth (OVCAR-4 ovarian) | growth (SK-OV-3 ovarian) | growth (IGROV1 ovarian) | growth (OVCAR-3 ovarian) | growth (HS 578T breast) | growth (NCI/ADR-RES ovarian)
1 | CCOC(=O)c1c(C)oc2ncnc(Nc3ccc(NC(=O)Nc4cccc(Cl)c4)cc3)c12 | 53.6% | 46.1% | 50.2% | 122% | 73.7% | 93.3% | 78.4% | 80.9% | 80.6% | 43.8%
2 | CCOc1ccc(N(C)c2ccc(/C=C/C3=[N+](C)c4ccccc4C3(C)C)cc2)cc1 | -26.7% (active) | -20.3% (active) | -15.8% (active) | 40.1% | 37.1% | 16.9% | 1.79% (active) | -72.9% (active) | 41.7% | 72.9%
3 | CCCCn1c(Cc2ccc(OC)cc2)nc2cc(OC)c(OC)cc2c1=O | 2.75% (active) | 26.1% | 78.2% | 104% | 73.6% | 99.4% | 81.3% | 86.3% | 94.5% | 72.5%
4 | Nc1ccc(N=Nc2ccccc2)c2cc(S(=O)(=O)O)ccc12 | 95.8% | 103% | 96.5% | 107% | 107% | 97.8% | 108% | 108% | 104% | 101%
5 | CC(=O)OCC1O[C@@H](OC(C)=O)[C@@H](NC(=O)NS(=O)(=O)c2ccccc2)C(OC(C)=O)[C@@H]1OC(C)=O (stereo not given in full) | 88.9% | 107% | 113% | 108% | 109% | 113% | 108% | 110% | 109% | 113%
6 | COc1cc(CNC(=O)CCCC/C=C/C(C)C)ccc1OCc1nnc(Nc2ccccc2F)o1 | 67.3% | 64.9% | 45.2% | 77.7% | 0.691% (active) | 48.6% | 58.4% | 68.3% | 83.7% | 43.3%
7 | COc1cccc(Cn2cc3c(c2)-c2oncc2CC3)c1 | 13.8% | 37.6% | 32.3% | 42.6% | 50.9% | 1.4% (active) | 20.1% | -30.4% (active) | 8.85% (active) | 6.75% (active)
8 | C=CCC(CCC(CC=C)C(=O)OCC)C(=O)OCC (stereo not given) | 86.7% | 101% | 95.2% | 106% | 102% | 107% | 102% | 115% | 107% | 109%
9 | CCCCCSc1ccc2nc(NC(=O)OCCC)sc2c1 | 34.2% | 29.6% | 65.8% | 86.3% | 35.1% | 41.9% | 55.4% | 13.3% | 23.9% | 22.7%
10 | O=C(O)c1occ(Cl)c1Cl | 92.7% | 100% | 107% | 96.5% | 115% | 109% | 120% | 118% | 115% | 111%
11 | CC1CCCCC[N+]12CCCC2 (stereo not given) | 91.7% | 100% | 101% | 106% | 113% | 98.1% | 102% | 116% | 112% | 111%
12 | Clc1ccc(I)c2ccccc12 | 102% | 104% | 102% | 107% | 107% | 103% | 107% | 108% | 98.9% | 109%
13 | COc1ccc(-c2cn3ccnc3c(-c3ccc4ncn(C5CCCCC5)c4c3)n2)cc1 | 8.27% (active) | 4.37% (active) | 28.8% | 41.2% | 53.4% | 25.7% | 46.6% | -26.5% (active) | 20% | 12.8%
14 | O=C(Nc1ccc(-n2cc(-c3ccncc3)c(-c3ccc(Cl)c(O)c3)n2)cc1)c1cc(C(F)(F)F)cc(C(F)(F)F)c1 | 23.9% | 27.6% | 65.4% | 84.5% | 70% | 72.4% | 70.5% | 53.2% | -4.23% (active) | 72.9%
15 | O=C(OCC1CC2(Cl)C(Cl)=C(Cl)C1(Cl)C2(Cl)Cl)C1C(C(=O)OCC2CC3(Cl)C(Cl)=C(Cl)C2(Cl)C3(Cl)Cl)C2(Cl)C(Cl)=C(Cl)C1(Cl)C2(Cl)Cl (stereo not given) | 93% | 103% | 104% | 105% | 110% | 110% | 115% | 107% | 117% | 106%
16 | CC(=O)c1cc(Nc2cc(C)nc(N)n2)cc(C(C)=O)c1 | 35.8% | 100% | 98.8% | 91.6% | 108% | 116% | 91.7% | 112% | 94.6% | 94%
17 | CCN(CC)CCCC(C)Nc1c(C)cnc2cc(Cl)c(C)cc12 (stereo not given) | 16.5% | 43.6% | 96% | 98.1% | 85.4% | 98.5% | 96.3% | 92.9% | 96.3% | 93.2%
18 | C[C@@H](c1ccc2c(c1)[nH]c1ccc(Cl)cc12)c1nc2ccc(Cl)cc2[nH]1 | 43.2% | 8.76% (active) | 94% | 75.2% | 74.2% | 96.3% | 57.6% | 72% | 107% | 88.1%
19 | CNCCCNCCCCNCCCN1C(=O)c2ccc3c4c(ccc(c24)C1=O)C(=O)N(CCCNCc1ccccc1OC)C3=O | 12% | 15% | 41.9% | 55.9% | -10.8% (active) | 54.4% | 12.7% | 6.09% (active) | 12.5% | 43.4%
20 | Cc1cc2c(-c3nc4ccccc4n3C)c(O)c(O)cc2c(O)c1-c1c(C)cc2c(-c3nc4ccccc4n3C)c(O)c(O)cc2c1O | 56.4% | 24.4% | 32.1% | 58.1% | 70.1% | 83.2% | 89.7% | 71.3% | 28.4% | 102%
21 | COc1ccc(-c2nc(N)n(C(=S)Nc3ccccc3)n2)cc1 | 90.8% | 99% | 97.8% | 111% | 109% | 94.7% | 99.4% | 103% | 87.2% | 102%
22 | CC(C)(C)c1cc(C[P+](c2ccc(Cl)cc2)(c2ccc(Cl)cc2)c2ccc(Cl)cc2)cc(C(C)(C)C)c1O | 39.5% | 10.9% | 85.8% | 105% | 79.2% | 88.9% | 52.1% | 90.3% | 105% | 97.2%
23 | N/C(=N\O)c1ccncc1 | 108% | 110% | 102% | 102% | 103% | 106% | 105% | 105% | 110% | 102%
24 | COC(=O)c1ccc(C(=Nc2ccc(N(C)C(=O)CN3CCN(C)CC3)cc2)c2c(O)[nH]c3ccc(C(=O)OC)cc23)cc1 | 2.08% (active) | 15.1% | 30.7% | 69.7% | 38.3% | 0.753% (active) | 5.1% (active) | 28.3% | 8.61% (active) | 107%
25 | O=c1c2c(c3ccccc3n1-c1ccccc1)NC(=S)NC2c1ccc(Cl)cc1 (stereo not given) | 26% | 8.62% (active) | 41.3% | 45.5% | 76% | 50.3% | 40.1% | 47.5% | -3.16% (active) | 78.3%
26 | CCn1cnc(C[C@H](NC(=O)[C@@H](NC(=O)Nc2cc(C(F)(F)F)cc(C(F)(F)F)c2)C(C)C)C(=O)OC)c1 | -35.5% [100 µM] (active) | -52.4% [100 µM] (active) | -81.6% [100 µM] (active) | -94.9% [100 µM] (active) | -96.2% [100 µM] (active) | -100% [100 µM] (active) | -71.5% [100 µM] (active) | -89.5% [100 µM] (active) | 7.39% [100 µM] (active) | 0.865% [100 µM] (active)
27 | COC(=O)c1ccc2[nH]c(O)c(C(=Nc3ccc(N(C)C(=O)CN4CCN(C)CC4)cc3)c3ccc(N)cc3)c2c1 | 3.76% (active) | 84% | 116% | 77.8% | 73.7% | 85.6% | 46.6% | 96.2% | 45.2% | 113%
